The values that follow come from PubChem BioAssay (EPA / NIEHS).

Test [1] concerns the target Bile acid receptor (Homo sapiens) (UniProt Q96RI1). Put plainly: ATG_IR1_CIS: Attagene CIS-FACTORIAL HepG2 Assay for human Nuclear Receptor Subfamily 1 Group H Member 4 (NR1H4), IR1 submotif (AID 2282946). The following applies: IR1 reporter transcription, actives raise or lower the signal. An outline of the steps: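 Transient MRTU transfection, HepG2; 24 h dosing; RNA → RT-PCR → 6-FAM primer extension → HpaI digest → capillary electrophoresis fluorescence. Gain/loss of signal fitted relative to DMSO.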

Test [2] in a line: ATG_GRE_CIS: Attagene CIS-FACTORIAL HepG2 Assay for human Glucocorticoid Response Elements (GRE) (AID 2282947). Particulars: HepG2 GRE cis-reporter, Attagene multiplex mRNA; actives raise or lower the signal. An outline of the steps:
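Following 24 h chemical exposure of transiently transfected HepG2 cells, total RNA was reverse-transcribed and reporter cDNA amplified, fluorescently labelled and sized by capillary electrophoresis. Signal gain or loss was fitted relative to DMSO vehicle.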

A short description of test [3]: ATG_ISRE_CIS: Attagene CIS-FACTORIAL HepG2 Assay for human Interferon Regulatory Factor 1 (IRF1) binding to an Interferon-Stimulated Response Element (ISRE) (AID 2282948). The following applies: HepG2 ISRE cis-reporter (Attagene), mRNA transcription readout; actives raise or lower the signal. An outline of the steps:
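Quantitation relies on labelled RT-PCR fragments separated by capillary electrophoresis. Human HepG2 cells bearing cis-promoter reporter constructs were treated 24 h; DMSO served as baseline for bidirectional fitting.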

The nature of test [4]: ATG_M_06_CIS: Attagene CIS-FACTORIAL HepG2 Assay for M06 Transcription Factor (Internal Marker) (AID 2282950). The following applies: HepG2 Attagene CIS-FACTORIAL M06 internal marker reporter; actives raise or lower the signal. Summed up: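 Fluorescence-labelled RT-PCR products from cis-promoter reporter units, cut with HpaI and resolved by capillary electrophoresis, give the signal. Cells are human HepG2, dosed for 24 h. Serves as background control, fitted relative to DMSO.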

For test [5], the target named is Hypoxia-inducible factor 1-alpha (Homo sapiens) (UniProt Q16665). Put plainly: ATG_HIF1a_CIS: Attagene CIS-FACTORIAL HepG2 Assay for human Hypoxia Inducible Factor 1 (HIF1A) (AID 2282951). The following applies: HepG2 Attagene cis-factorial HIF1a reporter transcription; actives raise or lower the signal. Summed up: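 Fluorescence intensity of capillary-separated, 6-FAM-labelled reporter amplicons gives mRNA induction in HepG2 cells carrying transfected cis-promoter reporter units; cells exposed 24 h, responses fitted up or down from DMSO.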
Hypoxia-inducible factor 1-alpha (Homo sapiens), sequence (Q16665 whole entry, looked up): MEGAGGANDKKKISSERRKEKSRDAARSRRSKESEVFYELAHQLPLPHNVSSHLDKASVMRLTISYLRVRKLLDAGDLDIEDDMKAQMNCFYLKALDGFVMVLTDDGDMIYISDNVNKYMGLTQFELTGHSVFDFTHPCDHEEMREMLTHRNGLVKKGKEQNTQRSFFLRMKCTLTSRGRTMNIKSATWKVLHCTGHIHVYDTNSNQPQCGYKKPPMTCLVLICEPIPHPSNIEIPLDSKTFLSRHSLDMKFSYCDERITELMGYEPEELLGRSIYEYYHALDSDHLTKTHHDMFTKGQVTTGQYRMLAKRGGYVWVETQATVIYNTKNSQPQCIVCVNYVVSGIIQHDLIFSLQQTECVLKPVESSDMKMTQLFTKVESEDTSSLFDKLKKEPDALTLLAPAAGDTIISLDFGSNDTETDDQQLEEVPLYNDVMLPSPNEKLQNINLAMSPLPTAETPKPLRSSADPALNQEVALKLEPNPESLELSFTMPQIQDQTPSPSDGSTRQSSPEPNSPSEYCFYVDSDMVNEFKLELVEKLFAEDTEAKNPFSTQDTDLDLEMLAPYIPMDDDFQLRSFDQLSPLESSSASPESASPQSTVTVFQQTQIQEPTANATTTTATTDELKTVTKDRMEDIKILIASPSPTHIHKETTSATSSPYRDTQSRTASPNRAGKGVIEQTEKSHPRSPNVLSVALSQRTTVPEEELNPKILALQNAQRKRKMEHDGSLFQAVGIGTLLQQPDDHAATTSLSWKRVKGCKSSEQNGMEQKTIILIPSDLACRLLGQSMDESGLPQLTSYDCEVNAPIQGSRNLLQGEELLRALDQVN

For test [6], the target named is Hepatocyte nuclear factor 6 (Homo sapiens) (UniProt Q9UBC0). Description: ATG_HNF6_CIS: Attagene CIS-FACTORIAL HepG2 Assay for human Hepatocyte Nuclear Factor 6 (HNF6) (AID 2282952). Particulars: HepG2 Attagene cis-factorial HNF6 reporter transcription; actives raise or lower the signal. Summed up:
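Transiently transfected HepG2 cells expressing cis-regulated reporter transcription units were exposed to chemical for 24 h in a 24-well format. Reporter transcript abundance was determined by fluorescence capillary electrophoresis.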

In test [7] the target is Heat shock factor protein 1 (Homo sapiens) (UniProt Q00613). Put plainly: ATG_HSE_CIS: Attagene CIS-FACTORIAL HepG2 Assay for human Heat Shock Transcription Factor 1 (HSE) (AID 2282953). The following applies: HepG2 HSE cis-reporter, Attagene RNA transcription; actives raise or lower the signal. Summed up:
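After a 24 h incubation with test chemical, transfected HepG2 cells were harvested for RNA; reporter transcripts were measured by RT-PCR and capillary electrophoresis. Values reflect gain or loss of signal relative to DMSO.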

The nature of test [8]: ATG_MRE_CIS: Attagene CIS-FACTORIAL HepG2 Assay for human Metal Responsive Element (MRE) (AID 2282954). Particulars: HepG2 MRE cis-reporter transcription, Attagene multiplex; actives raise or lower the signal. An outline of the steps:
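Step one: transfect HepG2 with cis-regulated reporter units. Step two: dose 24 h. Step three: isolate RNA, RT-PCR, 6-FAM label, HpaI digest, capillary electrophoresis. Fit bidirectionally to DMSO.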

The nature of test [9]: ATG_PBREM_CIS: Attagene CIS-FACTORIAL HepG2 Assay for human Phenobarbital-responsive Enhancer Module (PBREM) (AID 2282955). Particulars: HepG2 PBREM cis-reporter, Attagene multiplexed transcription; actives raise or lower the signal. An outline of the steps: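 Cells were transfected with cis-element reporter units and treated for 24 h, after which RNA was extracted and reporter transcripts measured by RT-PCR and capillary electrophoresis.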

Test [10] concerns the target Paired box protein Pax-6 (Homo sapiens) (UniProt P26367). Description: ATG_Pax6_CIS: Attagene CIS-FACTORIAL HepG2 Assay for human Paired Box 6 (PAX6) (AID 2282956). The following applies: HepG2 CIS-FACTORIAL PAX6 reporter transcription, RNA readout; actives raise or lower the signal. An outline of the steps:
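After twenty-four hours of chemical exposure, transfected HepG2 cells are harvested for RNA. Cis-promoter reporter transcripts are amplified, fluorescently labelled and sized by capillary electrophoresis, with gain and loss of signal scored against DMSO.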

The nature of test [11]: ATG_PXRE_CIS: Attagene CIS-FACTORIAL HepG2 Assay for human Pregnane X Receptor Element (PXRE) (AID 2282957). Particulars: HepG2 Attagene CIS-FACTORIAL PXRE reporter, mRNA; actives raise or lower the signal. An outline of the steps:
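Cis-element reporter mRNA in human hepatoma HepG2 cells is measured 24 h post-dosing by RT-PCR, primer-extension labeling and capillary electrophoresis; gain or loss of signal is fitted relative to DMSO.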

Test [12] is described as follows: ATG_PPRE_CIS: Attagene CIS-FACTORIAL HepG2 Assay for human Peroxisome Proliferator-activated Response Element (PPRE) (AID 2282958). The following applies: HepG2 PPRE cis-element reporter, Attagene transcription factor profiling; actives raise or lower the signal. An outline of the steps:
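In this cell-based multiplex, a PPRE cis element drives a reporter sequence in transiently transfected HepG2 cells. Following 24 h treatment, labeled cDNA amplicons are sized and quantified by capillary electrophoresis, with DMSO defining baseline.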

Test [13] is described as follows: ATG_RORE_CIS: Attagene CIS-FACTORIAL HepG2 Assay for human RAR-related Orphan Receptor Element (RORE) (AID 2282959). Particulars: HepG2 Attagene cis-factorial RORE reporter, mRNA; actives raise or lower the signal. Summed up: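 Endogenous factor activity at a cis response element is read as reporter transcript levels in HepG2 cells, 24 h post-dose. Transcripts are quantified by RT-PCR with capillary electrophoresis, and data fitted in both directions against DMSO.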

A short description of test [14]: ATG_Sox_CIS: Attagene CIS-FACTORIAL HepG2 Assay for human SRY-box transcription factor (SOX) (AID 2282960). The following applies: HepG2 Attagene cis-factorial SOX reporter, mRNA; actives raise or lower the signal. An outline of the steps: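 Measures mRNA induction of a SOX1-associated reporter in HepG2 after 24 h dosing. Fluorescently labelled RT-PCR fragments are separated by capillary electrophoresis, and gain or loss relative to DMSO control is fitted.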

In test [15] the target is Transcription factor Sp1 (Homo sapiens) (UniProt P08047). Put plainly: ATG_Sp1_CIS: Attagene CIS-FACTORIAL HepG2 Assay for human Specificity Protein 1 (Sp1) (AID 2282961). The following applies: HepG2 Sp1 cis-reporter transcription, actives raise or lower the signal. An outline of the steps:
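Cells: HepG2, transiently transfected with cis-regulated multiplexed reporters. Exposure: 24 h. Detection: reporter transcripts amplified, fluorescently labeled, restriction-digested and sized by capillary electrophoresis. Analysis: bidirectional fit relative to DMSO.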

A short description of test [16]: ATG_SREBP_CIS: Attagene CIS-FACTORIAL HepG2 Assay for human Sterol Regulatory Element Binding (SREBP) (AID 2282962). The following applies: HepG2 Attagene cis-factorial SREBP reporter, mRNA; actives raise or lower the signal. Summed up:
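Twenty-four hours after chemical dosing of transfected HepG2 cultures, reporter RNA was converted to cDNA, amplified, end-labelled with 6-FAM and resolved by capillary electrophoresis. Responses were fitted relative to DMSO.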

The target in test [17] is Signal transducer and activator of transcription 3 (Homo sapiens) (UniProt P40763). Description: ATG_STAT3_CIS: Attagene CIS-FACTORIAL HepG2 Assay for human Signal Transducer and Activator of Transcription 3 (STAT3) (AID 2282963). The following applies: HepG2, Attagene cis-factorial STAT3 reporter transcription; actives raise or lower the signal. An outline of the steps: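 Transcript-level reporter assay. HepG2 transient MRTU transfection, 24 h exposure, fluorescence detection after RT-PCR and CE; DMSO baseline.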
Signal transducer and activator of transcription 3 (Homo sapiens), sequence (P40763 whole entry, looked up): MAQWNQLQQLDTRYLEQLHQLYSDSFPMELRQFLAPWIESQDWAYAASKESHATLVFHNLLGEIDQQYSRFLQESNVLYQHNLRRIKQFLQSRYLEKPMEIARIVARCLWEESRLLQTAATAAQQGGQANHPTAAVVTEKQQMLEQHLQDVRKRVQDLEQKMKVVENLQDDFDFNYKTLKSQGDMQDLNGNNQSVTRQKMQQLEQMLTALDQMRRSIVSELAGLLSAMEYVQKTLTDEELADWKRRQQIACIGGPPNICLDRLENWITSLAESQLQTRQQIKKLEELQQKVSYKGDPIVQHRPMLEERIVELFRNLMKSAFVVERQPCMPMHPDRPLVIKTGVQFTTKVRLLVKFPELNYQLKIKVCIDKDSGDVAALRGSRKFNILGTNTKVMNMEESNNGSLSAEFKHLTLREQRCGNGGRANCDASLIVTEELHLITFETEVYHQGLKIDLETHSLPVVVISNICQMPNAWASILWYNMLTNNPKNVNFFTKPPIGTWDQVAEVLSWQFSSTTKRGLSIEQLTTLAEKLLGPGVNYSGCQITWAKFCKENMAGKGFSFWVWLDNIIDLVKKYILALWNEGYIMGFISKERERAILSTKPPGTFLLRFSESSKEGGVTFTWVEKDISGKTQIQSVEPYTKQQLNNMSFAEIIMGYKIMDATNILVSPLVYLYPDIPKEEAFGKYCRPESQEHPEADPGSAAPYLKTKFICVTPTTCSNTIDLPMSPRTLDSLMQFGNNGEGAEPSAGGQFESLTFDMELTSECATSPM

Test [18] is described as follows: ATG_TA_CIS: Attagene CIS-FACTORIAL HepG2 Assay for human TA Basal Promoter (AID 2282964). The following applies: HepG2 Attagene CIS-factorial TA basal promoter reporter; actives raise or lower the signal. Summed up: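 Multiplexed mRNA reporter assay, HepG2, 24 h. Reporter cDNA amplified, 6-FAM primer-extended, HpaI-cut, CE-sized; DMSO = negative control and baseline.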

The nature of test [19]: ATG_TCF_b_cat_CIS: Attagene CIS-FACTORIAL HepG2 Assay for human T-Cell-Factor with beta-catenin (TCF/b-cat) (AID 2282965). Particulars: HepG2 TCF/beta-catenin cis-reporter transcription, actives raise or lower the signal. An outline of the steps: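 HepG2 cells transiently transfected with multiple cis-promoter-regulated reporter transcription units, so endogenous transcription factor activity is measured. Reporter mRNA read 24 hours after dosing by RT-PCR, fluorescent labelling and capillary electrophoresis; bidirectional fitting against DMSO.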

A short description of test [20]: ATG_M_32_CIS: Attagene CIS-FACTORIAL HepG2 Assay for M32 Transcription Factor (Internal Marker) (AID 2282949).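 Also: background control marker of the multiplexed CIS panel rather than a real target.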 Particulars: HepG2 Attagene cis-factorial M32 reporter, mRNA; actives raise or lower the signal. An outline of the steps: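 Fluorescent capillary electrophoresis peaks of HpaI-digested, FAM-labelled RT-PCR reporter products give the signal. Source: transiently transfected human liver HepG2 cells, 24 h after chemical dosing; bidirectional fitting against DMSO.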

Calls of active or inactive are those of the source. The calls were made as follows: active = hit-call score of the fitted dose curve at least 0.9, where 1 is the maximum; inactive = score below 0.9.

Hepatocyte nuclear factor 6 (Homo sapiens), sequence (Q9UBC0 whole entry, looked up): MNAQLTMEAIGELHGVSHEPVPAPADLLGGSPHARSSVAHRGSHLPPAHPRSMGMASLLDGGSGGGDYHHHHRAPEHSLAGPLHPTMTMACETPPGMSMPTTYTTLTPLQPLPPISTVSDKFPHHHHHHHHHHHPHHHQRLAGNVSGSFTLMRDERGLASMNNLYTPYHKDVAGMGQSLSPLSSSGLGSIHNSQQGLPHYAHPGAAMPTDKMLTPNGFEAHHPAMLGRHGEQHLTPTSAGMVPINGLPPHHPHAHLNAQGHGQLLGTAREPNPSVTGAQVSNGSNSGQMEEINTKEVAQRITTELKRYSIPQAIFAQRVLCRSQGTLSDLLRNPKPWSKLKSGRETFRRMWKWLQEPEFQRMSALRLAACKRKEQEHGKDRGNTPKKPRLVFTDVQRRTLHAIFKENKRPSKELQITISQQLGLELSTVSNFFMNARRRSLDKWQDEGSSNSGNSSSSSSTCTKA
Heat shock factor protein 1 (Homo sapiens), sequence (Q00613 whole entry, looked up): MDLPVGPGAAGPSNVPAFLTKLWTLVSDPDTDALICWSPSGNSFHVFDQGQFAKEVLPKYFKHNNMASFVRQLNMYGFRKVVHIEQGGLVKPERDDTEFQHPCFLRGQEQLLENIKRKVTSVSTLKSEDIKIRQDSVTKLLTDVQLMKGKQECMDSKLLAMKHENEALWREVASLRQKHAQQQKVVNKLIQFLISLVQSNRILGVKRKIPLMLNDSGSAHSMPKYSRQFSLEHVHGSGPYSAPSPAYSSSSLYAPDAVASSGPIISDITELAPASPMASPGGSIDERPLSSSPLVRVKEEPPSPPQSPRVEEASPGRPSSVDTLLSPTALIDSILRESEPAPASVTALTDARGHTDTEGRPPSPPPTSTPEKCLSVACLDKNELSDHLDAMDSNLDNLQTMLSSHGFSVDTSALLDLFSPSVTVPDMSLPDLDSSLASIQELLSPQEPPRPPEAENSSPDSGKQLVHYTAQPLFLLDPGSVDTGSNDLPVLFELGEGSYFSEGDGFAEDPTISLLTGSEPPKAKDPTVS
Transcription factor Sp1 (Homo sapiens), sequence (P08047 whole entry, looked up): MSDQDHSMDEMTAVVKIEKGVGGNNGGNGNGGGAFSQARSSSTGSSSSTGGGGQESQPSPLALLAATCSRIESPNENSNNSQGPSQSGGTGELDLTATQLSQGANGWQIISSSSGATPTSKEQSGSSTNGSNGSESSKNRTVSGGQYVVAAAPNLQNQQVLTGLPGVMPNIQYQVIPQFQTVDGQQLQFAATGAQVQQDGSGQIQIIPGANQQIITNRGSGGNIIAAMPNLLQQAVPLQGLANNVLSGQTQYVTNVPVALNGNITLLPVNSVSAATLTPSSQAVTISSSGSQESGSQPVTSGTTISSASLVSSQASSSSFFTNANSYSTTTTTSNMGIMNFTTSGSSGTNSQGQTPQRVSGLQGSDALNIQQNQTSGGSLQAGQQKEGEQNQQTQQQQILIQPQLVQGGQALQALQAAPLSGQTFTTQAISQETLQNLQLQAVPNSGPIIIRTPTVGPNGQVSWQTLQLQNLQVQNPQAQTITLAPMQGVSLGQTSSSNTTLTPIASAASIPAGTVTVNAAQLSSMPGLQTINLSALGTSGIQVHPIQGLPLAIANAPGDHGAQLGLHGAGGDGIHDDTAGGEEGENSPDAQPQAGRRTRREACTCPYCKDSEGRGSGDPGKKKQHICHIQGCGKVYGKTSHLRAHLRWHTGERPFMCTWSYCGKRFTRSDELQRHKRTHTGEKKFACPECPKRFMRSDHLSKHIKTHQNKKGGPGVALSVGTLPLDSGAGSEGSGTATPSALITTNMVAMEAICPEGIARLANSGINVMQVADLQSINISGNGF
Bile acid receptor (Homo sapiens), sequence (Q96RI1 whole entry, looked up): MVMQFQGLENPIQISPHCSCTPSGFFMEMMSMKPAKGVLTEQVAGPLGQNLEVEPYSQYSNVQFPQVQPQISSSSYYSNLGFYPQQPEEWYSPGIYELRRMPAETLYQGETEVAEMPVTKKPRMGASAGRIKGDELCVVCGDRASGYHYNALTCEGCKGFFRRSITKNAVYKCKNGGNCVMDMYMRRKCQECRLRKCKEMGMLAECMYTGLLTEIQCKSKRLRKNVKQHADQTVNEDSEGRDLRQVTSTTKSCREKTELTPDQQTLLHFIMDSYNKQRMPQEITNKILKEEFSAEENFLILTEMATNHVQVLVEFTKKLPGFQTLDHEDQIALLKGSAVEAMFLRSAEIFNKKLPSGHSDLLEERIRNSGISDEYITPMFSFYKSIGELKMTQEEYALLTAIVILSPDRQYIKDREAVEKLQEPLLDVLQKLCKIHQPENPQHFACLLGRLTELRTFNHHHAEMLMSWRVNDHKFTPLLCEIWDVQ
Paired box protein Pax-6 (Homo sapiens), sequence (P26367 whole entry, looked up): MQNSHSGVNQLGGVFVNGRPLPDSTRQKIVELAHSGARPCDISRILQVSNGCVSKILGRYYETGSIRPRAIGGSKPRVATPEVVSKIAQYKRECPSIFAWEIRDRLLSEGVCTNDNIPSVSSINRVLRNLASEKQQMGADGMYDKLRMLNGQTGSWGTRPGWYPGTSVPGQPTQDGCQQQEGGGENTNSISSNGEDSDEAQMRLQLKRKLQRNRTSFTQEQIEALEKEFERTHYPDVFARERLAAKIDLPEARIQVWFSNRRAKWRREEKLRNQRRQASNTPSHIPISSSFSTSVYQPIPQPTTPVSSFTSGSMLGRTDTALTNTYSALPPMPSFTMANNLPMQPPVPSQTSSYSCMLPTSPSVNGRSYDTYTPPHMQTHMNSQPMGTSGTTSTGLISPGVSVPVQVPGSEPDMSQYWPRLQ

As a reminder, the AC50 is the midpoint of the concentration-response curve, whichever way the signal moves. Regarding `CCOC(=O)c1ccccc1N`, the call in test [1], in test [2], in test [3], in test [4], in [5] and in test [6] was inactive. Moreover, the result in test [7], in test [8], in [9], in [10], in test [12] and in test [13] was inactive. In addition, the compound was classed as inactive in test [14], in test [15], in [16], in test [17], in test [18] and in test [19]. In addition, the AC50 in [11] is 39.6 µM (active).
As for `Cc1cc(C)c(C(=O)P(=O)(c2ccccc2)c2ccccc2)c(C)c1`, the AC50 in test [1] is 12.8 µM (active); in test [2], 57.7 µM (active); in test [20] it was 53.1 µM (active); in test [4], 60.7 µM (active); in [6] it was 50.7 µM (active); in test [7], 62.5 µM (active). Further, the AC50 in test [8] is 17.9 µM (active); in test [11] it was 0.199 µM (active); in [13], 51 µM (active); in [17], 53.7 µM (active); in [18] it was 45 µM (active). Also, the compound was called inactive in test [3], in [5], in test [9], in test [12], in test [14] and in test [15]. Also, in test [19], the call was inactive.
`ClC(Cl)=C(c1ccc(Cl)cc1)c1ccccc1Cl`: the AC50 in [1] is 43.7 µM (active); in [2], 124 µM (active); in test [7] it was 41.7 µM (active); in test [8], 100 µM (active); in [10], 100 µM (active); in test [11], 2.77 µM (active). Further, the AC50 in test [12] is 55.3 µM (active); in test [15], 27.3 µM (active); in test [16], 98.5 µM (active). Moreover, the call in [3], in [4], in [5], in [6], in test [9] and in test [14] was inactive. The result in [17], in test [18] and in test [19] was inactive.
In the case of `CCNc1nc(Cl)nc(NC(C)(C)C)n1`, the compound was called inactive in test [1], in test [2], in [3], in [20], in [4] and in test [5]. Further, the compound was called inactive in test [6], in [7], in [8], in test [9], in test [12] and in test [13]. Besides, the call in [14], in test [15], in [16], in [17], in test [18] and in test [19] was inactive. Moreover, the AC50 in test [11] was 6.16 µM (active).
Turning to `O=C(O)C=CC(F)(C(F)(F)F)C(F)(F)F`, the result in test [1], in test [2], in [3], in test [20], in test [4] and in [5] was inactive. Moreover, the outcome in [6], in [7], in test [8], in [9], in test [11] and in test [12] was inactive. Also, the outcome in test [14], in [15], in [17], in test [18] and in test [19] was inactive.
With `CC(C)(C)OOC(C)(C)C`, the outcome in test [1], in test [2], in test [3], in test [20], in test [4] and in test [5] was inactive. Besides, the result in test [6], in [7], in test [8], in [9], in test [11] and in [12] was inactive. Also, the outcome in [14], in test [15], in test [17], in test [18] and in test [19] was inactive.
As for `CC(O)C(F)(F)C(F)(F)F` (stereo unspecified), the call in test [1], in test [2], in test [3], in test [20], in test [4] and in [5] was inactive. The call in test [6], in test [7], in test [8], in test [9], in [11] and in test [12] was inactive. Moreover, the compound was called inactive in [13], in test [14], in test [15], in test [17], in test [18] and in test [19].
